HTR2A ag – mouse Htr2a agonists via beta-arrestin recruitment, primary screen, cell-based, luminescence | CHO-K1 mHTR2A beta-arrestin complementation; percent of 30 µM serotonin response | hit rate 0.66% among 360,000 | 5-hydroxytryptamine receptor 2A (Mus musculus), P35363 | activation, % at 7.6 µM;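 active means activation above a run cutoff, the mean activation of all tested compounds plus 3 SD, cut at about 14% in these data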
HTR5A inv ctr – HTR5A inverse agonists in luminescence cell assay, primary screen, counter-screen for OPRM1-OPRD1 heterodimer inverse agonist project, full-deck HTS; 5-hydroxytryptamine receptor 5A (Homo sapiens), P47898; HTR5A cell line, inverse agonism; inhibition, % at 9.3 µM; hit rate 0.083% among 340,000; in the data active means inhibition mostly above about 23%, no sharp cut-off; inactive means mostly below about 18%
HTR5A ag ctr – HTR5A agonists in luminescence cell assay, primary screen, counter-screen for OPRM1-OPRD1 heterodimer agonist project, full-deck HTS; 5-hydroxytryptamine receptor 5A (Homo sapiens), P47898; cell-based; activation, % at 9.3 µM; hit rate 0.61% among 340,000; in the data active means activation mostly above about 9.5%, no sharp cut-off; inactive means mostly below about 7.6%
HGIII-sPLA2 inh – human group III sPLA2 inhibitors, primary screen, biochemical, QFRET, BODIPY PC-A2 liposome substrate | Group 3 secretory phospholipase A2 (Homo sapiens), Q9NZ20 | QFRET BODIPY PC-A2 liposome hydrolysis, fluorescence | inhibition, % at 12.2 µM | hit rate 0.56% among 370,000;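 active means inhibition above mean plus 3 SD of compounds lying within the high and low control bounds, cut at about 19% in these data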
Target sequence (Q9NZ20 whole entry, looked up): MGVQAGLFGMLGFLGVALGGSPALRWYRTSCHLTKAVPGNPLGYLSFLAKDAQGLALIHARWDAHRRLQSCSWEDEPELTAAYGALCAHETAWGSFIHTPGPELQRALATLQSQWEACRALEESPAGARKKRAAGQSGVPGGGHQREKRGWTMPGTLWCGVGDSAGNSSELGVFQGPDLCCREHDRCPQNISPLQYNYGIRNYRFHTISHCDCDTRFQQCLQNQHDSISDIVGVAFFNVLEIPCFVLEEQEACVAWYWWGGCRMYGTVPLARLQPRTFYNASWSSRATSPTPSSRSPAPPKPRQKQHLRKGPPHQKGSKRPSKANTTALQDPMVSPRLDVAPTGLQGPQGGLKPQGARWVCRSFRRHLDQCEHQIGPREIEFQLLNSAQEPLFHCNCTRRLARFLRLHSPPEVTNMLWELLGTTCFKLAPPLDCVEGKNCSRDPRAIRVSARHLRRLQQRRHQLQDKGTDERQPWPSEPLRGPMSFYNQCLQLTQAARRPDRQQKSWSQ
MOR-DOR inv ag – inverse agonists of MOR-DOR heterodimerization, primary screen, cell-based, luminescence; inhibition, % at 9.3 µM; AID 504357, 2011; cell-based MOR-DOR heterodimer luminescence, inverse agonism; hit rate 0.21% among 340,000; in the data active means inhibition above about 22%, passing the limit was not always enough
MOR-DOR ag – agonists of OPRM1-OPRD1 heterodimerization, primary screen, cell-based, luminescence; Mu-type opioid receptor (Homo sapiens) + Delta-type opioid receptor (Homo sapiens), …; cells; activation, % at 9.3 µM; hit rate 0.3% among 340,000; AID 504326, 2011
MOR-DOR ag conf – agonists of MOR-DOR heterodimerization, confirmation, cell-based, luminescence. shares compounds with MOR-DOR ag. cells, luminescence complementation. activation, % at 9.3 µM. hit rate 45% among 830. AID 504904, 2011
HTR5A ag counter – HTR5A agonists in cells, counter-screen for OPRM1-OPRD1 heterodimer agonist project, cell-based, luminescence; shares compounds with MOR-DOR ag; hit rate 8% among 830; activation, % at 9.3 µM; HTR5A agonist counterscreen; in the data active means activation above about 17%
Large screens that a line does not name were inactive (follow-up assays come after a bar, where shown). Rows were chosen to be rich in hits. Some 2.2% of all compounds tested hit in one or more screens of this group. Unless noted, no stated cut-off is given here; in the data, active means activation above about 18%; inactive means the rest.

O=c1c2ccccc2nc(/C=C/c2ccccc2F)n1-c1ccccc1O	MOR-DOR ag 29
Cc1cccc(C)c1-n1nnnc1C(c1cccc2ccccc12)N1CCC2(CC1)C(=O)NCN2c1ccccc1 (configuration not stated)	none (no result: HTR5A inv ctr, HTR5A ag ctr, MOR-DOR inv ag, MOR-DOR ag)
C=CCN(CC#CCO)Cc1ccc(OC)cc1OC	none (no result: HTR2A ag, HTR5A inv ctr, HTR5A ag ctr, MOR-DOR inv ag, MOR-DOR ag)
O=C(c1ccccc1)N1Cc2cc(Br)ccc2-n2nncc2C1	none (no result: HTR2A ag, HTR5A inv ctr, HTR5A ag ctr, MOR-DOR inv ag, MOR-DOR ag)
CC(C)CCP(=O)(O)O	none (no result: HTR2A ag, HTR5A inv ctr, HTR5A ag ctr, MOR-DOR inv ag, MOR-DOR ag)
Clc1ccc(C(c2ccc(Cl)cc2)n2cc[n+](CC(OCc3ccc(Cl)cc3Cl)c3ccc(Cl)cc3Cl)c2)cc1 (configuration not stated)	MOR-DOR ag 62.6 | MOR-DOR ag conf 50.1 | HTR5A ag counter inactive
O=S(=O)(c1ccc(Cl)cc1)N1Cc2ccc(Br)cc2-n2nncc2C1	none (no result: HTR2A ag, HTR5A inv ctr, HTR5A ag ctr, MOR-DOR inv ag, MOR-DOR ag)
O=C(CN1C(=O)[C@@H](Cc2ccc(O)cc2)N=C(c2ccccc2)c2ccccc21)NC1CCCCC1	none (no result: HTR2A ag, HTR5A inv ctr, HTR5A ag ctr, MOR-DOR inv ag, MOR-DOR ag)
Clc1ccc(CSC(Cn2ccnc2)c2ccc(Cl)cc2Cl)cc1 (configuration not stated)	MOR-DOR ag active | MOR-DOR ag conf inactive | HTR5A ag counter inactive
CCOC(=O)C1(c2ccccc2)CCN(CCC(=O)Nc2cccc(Br)c2)CC1	MOR-DOR ag 49.1 | MOR-DOR ag conf 57.5 | HTR5A ag counter inactive
CCOC(=O)C1(c2ccccc2)CCN(CCC(C#N)(c2ccccc2)c2ccccc2)CC1	MOR-DOR ag 288.1 | MOR-DOR ag conf inactive | HTR5A ag counter inactive
C=C(C=O)CC1CC(O)[C@]2(C)OC3CC4OC5C[C@]6(C)O[C@]7(C)CCC8OC9C[C@]%10(C)OC%11C(C)=CC(=O)OC%11CC%10OC9C[C@@H](C)C8OC7CC6O[C@]5(C)C/C=C\C4OC3CC2O1 (some centres not stated)	none (no result: HTR2A ag, HTR5A inv ctr, HTR5A ag ctr, MOR-DOR inv ag, MOR-DOR ag)
Cc1ccc(C[n+]2c(-c3ccc(C)cc3)cc(-c3ccc(C)cc3)cc2-c2ccc(C)cc2)cc1	HTR2A ag 16.9, HTR5A ag ctr 23.3, MOR-DOR ag 68.4 (no result: HGIII-sPLA2 inh) | MOR-DOR ag conf inactive | HTR5A ag counter inactive
CC(=O)O[C@H]1[C@H]2O[C@]23[C@@H]2CC[C@]4(O)C[C@@H](O)CC[C@]4(C)C2CC[C@]3(C)[C@H]1c1ccc(=O)oc1 (some centres not stated)	HTR5A ag ctr 33.2, MOR-DOR ag 75.3 (no result: HGIII-sPLA2 inh) | MOR-DOR ag conf 300.9 | HTR5A ag counter inactive
Cc1cc(NC(=O)COC(=O)c2c(C)nn(Cc3ccccc3)c2C)no1	HTR5A ag ctr 12
CC(C)C[C@H]1C(=O)N2CCC[C@H]2[C@]2(O)O[C@](NC(=O)[C@@H]3C=C4c5cccc6[nH]cc(c56)C[C@H]4N(C)C3)(C(C)C)C(=O)N12	HTR2A ag 49 (no result: HGIII-sPLA2 inh)
C[C@]12CC[C@H](O)C[C@H]1CC[C@@H]1[C@@H]2CC[C@]2(C)[C@@H](C3=CC(=O)OC3)CC[C@]12O	HTR5A ag ctr 37, MOR-DOR ag 71
C[C@@H]1O[C@@H](O[C@H]2C[C@@H](O)[C@]3(CO)[C@@H]4C(CC[C@]3(O)C2)[C@@]2(O)CC[C@H](C3COC(=O)C3)[C@@]2(C)C[C@H]4O)[C@H](O)[C@H](O)[C@H]1O (some centres not stated)	MOR-DOR ag 72.5 | MOR-DOR ag conf inactive | HTR5A ag counter inactive
N#CCC[C@@H]1CC[C@]2(CCCN(Cc3ccccn3)C2)O1	none (no result: HTR2A ag, HTR5A inv ctr, HTR5A ag ctr, MOR-DOR inv ag, MOR-DOR ag)
CCCNC(=O)N1[C@H]2CC[C@@H]1C(C(=O)OC)=C(c1cccc(C#N)c1)C2	HTR5A ag ctr 13

Screens from PubChem.
